The supplement of paper PMC10849652
The full data set covers some 7,900 targets. This sample favours those with a hit. About 0.6% of all pairs of compound and target were hits. Values without a mark were called inactive.

Experiments:
Experiment in all cases: log2 fold change, soluble protein after heating vs DMSO (PISA); higher = thermal stabilisation; K562 cells, 10 uM, 30 min; active = over 0.2 and 3.5 SD of the protein, either way, in both replicates (recomputed)
saracatinib = compound: CN1CCN(CCOc2cc(OC3CCOCC3)c3c(Nc4c(Cl)ccc5c4OCO5)ncnc3c2)CC1 [saracatinib]
How it was run: (§1)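 K562 cells at 2×10^6 cells/mL were treated for 30 min with 10 μM compound, and aliquots were heated for 3 min over 48°C-58°C before pooling. Extraction used PBS with 0.5% NP-40 at 4°C, and soluble protein was the supernatant after 21,000xg for 90 min, measured by TMTpro 16plex LC-MS/MS with channel sums equalised. Thermal stability values, relative to control samples and from duplicates, are log2 fold changes.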

sotrastaurin = compound: CN1CCN(c2nc(C3=C(c4c[nH]c5ccccc45)C(=O)NC3=O)c3ccccc3n2)CC1 [sotrastaurin]
How it was run: as §1

alvocidib = compound: CN1CC[C@H](c2c(O)cc(O)c3c(=O)cc(-c4ccccc4Cl)oc23)[C@H](O)C1 [alvocidib]
How it was run: as §1

Tubastatin A = compound: CN1CCc2c(c3ccccc3n2Cc2ccc(C(=O)NO)cc2)C1 [Tubastatin A]
How it was run: as §1

[1] = compound: CNC(=O)C1=CC=CC=C1NC2=NC(=NC=C2Cl)NC3=C(C=C(C=C3)N4CCOCC4)OC
How it was run: as §1

defactinib = compound: CNC(=O)c1ccc(Nc2ncc(C(F)(F)F)c(NCc3nccnc3N(C)S(C)(=O)=O)n2)cc1 [defactinib]
How it was run: as §1

rucaparib = compound: CNCc1ccc(-c2[nH]c3cc(F)cc4c3c2CCNC4=O)cc1 [rucaparib]
How it was run: as §1

[2] = compound: CNc1nc(-c2ccc3c(N)n[nH]c3c2)cc(N2C[C@@H](C(=O)NC3CCCCC3)CC[C@H]2C)n1
How it was run: as §1

encorafenib = compound: COC(=O)N[C@@H](C)CNc1nccc(-c2cn(C(C)C)nc2-c2cc(Cl)cc(NS(C)(=O)=O)c2F)n1 [encorafenib]
How it was run: as §1

[3] = compound: COC(=O)[C@H](CCSC)NC(=O)C1=C(C=C(C=C1)NC[C@H](CS)N)C2=CC=CC=C2
How it was run: as §1

[4] = compound: COC1=CC=C(C=C1)CN2C=CC3=C2C=C(C=C3)C(=O)NO
How it was run: as §1

filanesib = compound: CON(C)C(=O)N1N=C(c2cc(F)ccc2F)S[C@@]1(CCCN)c1ccccc1 [filanesib]
How it was run: as §1

zotarolimus = compound: CO[C@H]1C[C@@H]2CC[C@@H](C)[C@@](O)(O2)C(=O)C(=O)N2CCCC[C@H]2C(=O)O[C@H]([C@H](C)C[C@@H]2CC[C@H](n3cnnn3)[C@H](OC)C2)CC(=O)[C@H](C)/C=C(\C)[C@@H](O)[C@@H](OC)C(=O)[C@H](C)C[C@H](C)/C=C/C=C/C=C/1C [zotarolimus]
How it was run: as §1

idasanutlin = compound: COc1cc(C(=O)O)ccc1NC(=O)[C@@H]1N[C@@H](CC(C)(C)C)[C@](C#N)(c2ccc(Cl)cc2F)[C@H]1c1cccc(Cl)c1F [idasanutlin]
How it was run: as §1

alisertib = compound: COc1cc(Nc2ncc3c(n2)-c2ccc(Cl)cc2C(c2c(F)cccc2OC)=NC3)ccc1C(=O)O [alisertib]
How it was run: as §1

[5] = compound: COc1cc2nc(-c3cc(F)ccc3O)nc(N[C@@H]3CNC[C@H]3C(C)(C)O)c2cc1OC
How it was run: as §1

gefitinib = compound: COc1cc2ncnc(Nc3ccc(F)c(Cl)c3)c2cc1OCCCN1CCOCC1 [gefitinib]
How it was run: as §1

[6] = compound: COc1cccc2cc(-c3nc([C@H]4CC[C@H](C(=O)O)CC4)n4ncnc(N)c34)[nH]c12
How it was run: as §1

lapatinib = compound: CS(=O)(=O)CCNCc1ccc(-c2ccc3ncnc(Nc4ccc(OCc5cccc(F)c5)c(Cl)c4)c3c2)o1 [lapatinib]
How it was run: as §1

pictilisib = compound: CS(=O)(=O)N1CCN(Cc2cc3nc(-c4cccc5[nH]ncc45)nc(N4CCOCC4)c3s2)CC1 [pictilisib]
How it was run: as §1

UniProt Q96BW9, sequence (Q96BW9 whole entry, looked up): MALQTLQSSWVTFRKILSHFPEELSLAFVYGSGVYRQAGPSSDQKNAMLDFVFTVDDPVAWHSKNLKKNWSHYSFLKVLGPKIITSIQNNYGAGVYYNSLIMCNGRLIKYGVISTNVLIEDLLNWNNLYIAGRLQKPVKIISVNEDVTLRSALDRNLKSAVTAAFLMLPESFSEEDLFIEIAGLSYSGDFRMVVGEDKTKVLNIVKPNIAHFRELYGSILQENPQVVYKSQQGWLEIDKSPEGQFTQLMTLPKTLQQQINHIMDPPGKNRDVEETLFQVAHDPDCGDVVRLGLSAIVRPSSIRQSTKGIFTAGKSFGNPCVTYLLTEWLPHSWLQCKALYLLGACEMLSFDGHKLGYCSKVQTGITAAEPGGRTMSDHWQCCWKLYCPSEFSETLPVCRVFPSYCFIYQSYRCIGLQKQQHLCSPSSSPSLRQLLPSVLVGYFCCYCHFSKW
UniProt Q13596, sequence (Q13596 whole entry, looked up): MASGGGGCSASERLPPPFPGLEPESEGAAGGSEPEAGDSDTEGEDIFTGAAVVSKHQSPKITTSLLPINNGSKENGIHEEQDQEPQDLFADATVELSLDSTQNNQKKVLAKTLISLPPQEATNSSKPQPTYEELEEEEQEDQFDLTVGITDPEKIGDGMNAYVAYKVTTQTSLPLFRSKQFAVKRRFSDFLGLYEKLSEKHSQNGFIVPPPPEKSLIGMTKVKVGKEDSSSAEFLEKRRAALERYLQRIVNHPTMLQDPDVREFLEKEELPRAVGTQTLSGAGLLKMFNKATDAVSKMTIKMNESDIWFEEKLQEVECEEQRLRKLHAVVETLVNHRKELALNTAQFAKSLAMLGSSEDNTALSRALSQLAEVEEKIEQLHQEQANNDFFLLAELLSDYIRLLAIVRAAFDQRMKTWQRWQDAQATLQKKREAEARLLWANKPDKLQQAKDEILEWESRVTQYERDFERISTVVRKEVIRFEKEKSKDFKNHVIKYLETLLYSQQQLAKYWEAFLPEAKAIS
UniProt Q13395, sequence (Q13395 whole entry, looked up): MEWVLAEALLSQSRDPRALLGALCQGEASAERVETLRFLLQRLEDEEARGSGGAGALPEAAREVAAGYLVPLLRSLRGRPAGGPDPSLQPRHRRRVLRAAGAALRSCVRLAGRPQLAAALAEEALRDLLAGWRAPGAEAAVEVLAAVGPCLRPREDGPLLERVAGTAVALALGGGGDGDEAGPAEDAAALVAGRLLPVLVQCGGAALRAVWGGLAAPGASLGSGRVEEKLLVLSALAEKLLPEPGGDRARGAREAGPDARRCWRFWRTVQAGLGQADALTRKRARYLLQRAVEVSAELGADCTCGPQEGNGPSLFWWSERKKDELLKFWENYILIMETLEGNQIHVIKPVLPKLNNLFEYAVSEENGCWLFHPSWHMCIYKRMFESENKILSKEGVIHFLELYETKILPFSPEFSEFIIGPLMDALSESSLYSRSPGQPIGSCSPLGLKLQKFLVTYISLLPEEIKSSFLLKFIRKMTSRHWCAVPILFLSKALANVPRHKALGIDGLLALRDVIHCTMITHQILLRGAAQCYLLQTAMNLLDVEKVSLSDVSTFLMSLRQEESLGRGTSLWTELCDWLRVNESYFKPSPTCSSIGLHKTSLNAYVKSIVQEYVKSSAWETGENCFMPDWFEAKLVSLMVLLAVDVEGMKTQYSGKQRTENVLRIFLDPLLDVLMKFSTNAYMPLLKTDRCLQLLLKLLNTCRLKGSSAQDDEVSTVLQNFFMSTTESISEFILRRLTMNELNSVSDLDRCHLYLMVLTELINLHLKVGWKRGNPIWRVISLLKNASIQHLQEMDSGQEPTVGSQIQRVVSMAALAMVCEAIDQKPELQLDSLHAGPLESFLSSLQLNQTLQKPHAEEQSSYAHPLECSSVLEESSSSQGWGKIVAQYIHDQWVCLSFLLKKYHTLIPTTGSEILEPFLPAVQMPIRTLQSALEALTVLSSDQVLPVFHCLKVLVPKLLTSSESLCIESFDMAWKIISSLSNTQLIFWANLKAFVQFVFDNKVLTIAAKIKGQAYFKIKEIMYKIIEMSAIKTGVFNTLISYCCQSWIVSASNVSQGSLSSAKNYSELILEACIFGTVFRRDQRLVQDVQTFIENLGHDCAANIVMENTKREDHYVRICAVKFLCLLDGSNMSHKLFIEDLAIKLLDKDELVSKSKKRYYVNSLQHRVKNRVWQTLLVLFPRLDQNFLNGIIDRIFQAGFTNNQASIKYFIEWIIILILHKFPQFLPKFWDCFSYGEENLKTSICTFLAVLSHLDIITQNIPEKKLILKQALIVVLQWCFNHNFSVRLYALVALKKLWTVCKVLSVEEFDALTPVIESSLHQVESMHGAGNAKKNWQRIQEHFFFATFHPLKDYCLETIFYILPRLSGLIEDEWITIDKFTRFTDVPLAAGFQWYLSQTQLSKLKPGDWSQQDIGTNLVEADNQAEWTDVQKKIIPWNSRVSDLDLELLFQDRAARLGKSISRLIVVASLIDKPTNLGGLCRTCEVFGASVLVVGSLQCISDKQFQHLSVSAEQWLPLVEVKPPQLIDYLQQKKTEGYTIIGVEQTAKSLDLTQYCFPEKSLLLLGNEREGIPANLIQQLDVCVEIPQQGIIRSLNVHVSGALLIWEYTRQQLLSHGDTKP
UniProt Q92797, sequence (Q92797 whole entry, looked up): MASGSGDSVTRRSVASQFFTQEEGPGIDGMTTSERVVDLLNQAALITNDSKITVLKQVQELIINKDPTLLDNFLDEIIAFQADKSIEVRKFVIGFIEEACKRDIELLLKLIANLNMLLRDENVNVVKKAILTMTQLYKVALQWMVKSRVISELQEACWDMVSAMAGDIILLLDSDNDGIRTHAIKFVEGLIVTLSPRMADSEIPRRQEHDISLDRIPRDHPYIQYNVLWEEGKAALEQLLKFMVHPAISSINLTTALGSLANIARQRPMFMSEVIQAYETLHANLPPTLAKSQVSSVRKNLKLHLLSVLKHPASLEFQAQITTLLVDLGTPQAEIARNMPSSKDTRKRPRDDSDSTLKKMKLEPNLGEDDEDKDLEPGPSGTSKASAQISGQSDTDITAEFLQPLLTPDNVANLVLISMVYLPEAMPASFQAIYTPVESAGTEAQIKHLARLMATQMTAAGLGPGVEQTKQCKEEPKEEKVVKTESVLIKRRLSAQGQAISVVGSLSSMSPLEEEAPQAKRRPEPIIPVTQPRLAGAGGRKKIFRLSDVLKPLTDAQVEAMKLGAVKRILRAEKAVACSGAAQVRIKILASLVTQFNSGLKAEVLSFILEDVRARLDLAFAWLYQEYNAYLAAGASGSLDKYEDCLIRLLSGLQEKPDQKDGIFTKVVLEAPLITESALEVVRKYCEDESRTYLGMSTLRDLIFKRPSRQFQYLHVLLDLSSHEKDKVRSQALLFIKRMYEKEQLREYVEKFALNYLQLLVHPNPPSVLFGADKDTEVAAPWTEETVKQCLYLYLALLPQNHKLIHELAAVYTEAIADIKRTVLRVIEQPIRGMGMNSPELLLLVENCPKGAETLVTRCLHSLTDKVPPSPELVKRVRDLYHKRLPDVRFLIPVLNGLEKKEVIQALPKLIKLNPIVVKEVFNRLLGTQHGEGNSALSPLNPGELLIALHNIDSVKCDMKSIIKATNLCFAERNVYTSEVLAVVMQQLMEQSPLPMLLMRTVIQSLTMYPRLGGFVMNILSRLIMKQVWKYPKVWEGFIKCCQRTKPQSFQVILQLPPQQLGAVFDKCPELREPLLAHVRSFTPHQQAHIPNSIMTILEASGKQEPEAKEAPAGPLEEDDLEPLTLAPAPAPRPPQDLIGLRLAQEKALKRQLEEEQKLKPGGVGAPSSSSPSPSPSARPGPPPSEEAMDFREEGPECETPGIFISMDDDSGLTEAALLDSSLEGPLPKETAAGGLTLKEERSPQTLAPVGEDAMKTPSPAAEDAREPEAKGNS
UniProt Q6P1M0, sequence (Q6P1M0 whole entry, looked up): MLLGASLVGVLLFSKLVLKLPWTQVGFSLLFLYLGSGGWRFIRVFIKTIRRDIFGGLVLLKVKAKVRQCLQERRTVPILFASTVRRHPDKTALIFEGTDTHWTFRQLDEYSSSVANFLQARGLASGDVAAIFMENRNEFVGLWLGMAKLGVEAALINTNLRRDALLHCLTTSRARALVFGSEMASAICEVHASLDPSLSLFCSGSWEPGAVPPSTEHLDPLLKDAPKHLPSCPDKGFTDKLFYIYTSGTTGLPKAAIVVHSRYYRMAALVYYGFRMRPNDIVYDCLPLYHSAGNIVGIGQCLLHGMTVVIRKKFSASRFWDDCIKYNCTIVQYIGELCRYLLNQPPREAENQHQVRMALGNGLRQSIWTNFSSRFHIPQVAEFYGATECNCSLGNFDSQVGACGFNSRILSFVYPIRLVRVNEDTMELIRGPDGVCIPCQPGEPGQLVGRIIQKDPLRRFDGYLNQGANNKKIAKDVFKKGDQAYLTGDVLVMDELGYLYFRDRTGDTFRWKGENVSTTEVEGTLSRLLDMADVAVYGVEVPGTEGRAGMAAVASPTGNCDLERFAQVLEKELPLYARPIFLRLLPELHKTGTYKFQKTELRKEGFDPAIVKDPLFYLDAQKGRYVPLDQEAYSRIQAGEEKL
UniProt Q9Y5L4, sequence (Q9Y5L4 whole entry, looked up): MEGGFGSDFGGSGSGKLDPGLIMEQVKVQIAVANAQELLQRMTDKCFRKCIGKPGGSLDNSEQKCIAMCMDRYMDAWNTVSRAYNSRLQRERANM
UniProt O95149, sequence (O95149 whole entry, looked up): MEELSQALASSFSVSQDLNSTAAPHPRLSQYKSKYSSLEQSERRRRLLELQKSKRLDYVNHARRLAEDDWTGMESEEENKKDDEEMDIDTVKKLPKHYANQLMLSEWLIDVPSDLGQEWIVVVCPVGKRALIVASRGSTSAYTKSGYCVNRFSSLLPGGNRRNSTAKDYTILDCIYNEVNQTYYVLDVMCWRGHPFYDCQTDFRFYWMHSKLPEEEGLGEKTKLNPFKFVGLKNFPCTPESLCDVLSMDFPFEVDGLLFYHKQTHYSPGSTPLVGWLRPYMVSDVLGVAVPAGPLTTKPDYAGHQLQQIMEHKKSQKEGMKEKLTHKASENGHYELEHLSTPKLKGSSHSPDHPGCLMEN

Row | Target | log2 fold change (saracatinib) | log2 fold change (sotrastaurin) | log2 fold change (alvocidib) | log2 fold change (Tubastatin A) | log2 fold change [1] | log2 fold change (defactinib) | log2 fold change (rucaparib) | log2 fold change [2] | log2 fold change (encorafenib) | log2 fold change [3] | log2 fold change [4] | log2 fold change (filanesib) | log2 fold change (zotarolimus) | log2 fold change (idasanutlin) | log2 fold change (alisertib) | log2 fold change [5] | log2 fold change (gefitinib) | log2 fold change [6] | log2 fold change (lapatinib) | log2 fold change (pictilisib)
1 | SNX1 (UniProt Q13596) | 0.006 | -0.006 | -0.084 | -0.021 | -0.112 | -0.036 | -0.023 | 0.028 | 0.024 | -0.026 | -0.021 | -0.182 | 0.042 | -0.013 | -0.003 | -0.063 | -0.165 | 0 | -0.027 | -0.205
2 | TAOK1 (UniProt Q7L7X3) | 0.002 | -0.013 | -0.077 | 0.032 | -0.002 | -0.142 | 0.032 | 0.053 | -0.061 | -0.018 | -0.046 | 0.054 | -0.032 | 0.031 | 0.043 | -0.088 | 0.033 | 0.011 | 0.014 | -0.043
3 | SYMPK (UniProt Q92797) | -0.058 | -0.205 | -0.2 | 0.258 | 0.008 | -0.245 | 0.09 | 0.007 | 0.079 | -0.022 | 0.069 | -0.102 | 0.07 | -0.127 | 0.047 | 0.036 | 0.107 | 0.025 | -0.045 | 0.155
4 | TAMM41 isoform 3 (UniProt Q96BW9) | -0.009 | -0.003 | 0.027 | -0.043 | -0.037 | 0.015 | 0.036 | -0.006 | 0.01 | -0.007 | -0.027 | -0.09 | -0.009 | -0.122 | 0.019 | -0.169 | -0.025 | 0.112 | 0.021 | 0.027
5 | TARBP1 (UniProt Q13395) | 0.026 | -0.036 | -0.031 | -0.033 | 0.021 | -0.026 | 0.042 | -0.027 | -0.041 | 0.014 | -0.036 | -0.077 | 0.105 | -0.027 | 0.096 | 0.049 | -0.026 | -0.019 | -0.015 | -0.078
6 | TIMM13 (UniProt Q9Y5L4) | 0.065 | -0.007 | -0.035 | -0.007 | 0.007 | -0.038 | -0.028 | 0.043 | 0.044 | 0 | 0.206 | -0.091 | 0.042 | -0.043 | -0.006 | -0.3 (active) | -0.002 | -0.01 | 0.027 | -0.056
7 | SLC27A4 (UniProt Q6P1M0) | -0.035 | 0.035 | -0.09 | -0.005 | -0.083 | -0.084 | 0.06 | 0.072 | 0.018 | -0.05 | 0.134 | 0.038 | 0.056 | -0.084 | -0.001 | 0.032 | 0.033 | -0.022 | 0.055 | -0.078
8 | SNUPN (UniProt O95149) | 0.052 | -0.069 | -0.061 | -0.036 | -0.019 | -0.056 | -0.027 | -0.04 | 0.021 | 0.028 | 0.001 | -0.09 | -0.007 | 0.05 | -0.013 | -0.05 | 0.014 | 0.005 | 0.019 | -0.021
